Tb PYK inh: qHTS of Trypanosoma Brucei Inhibitors. TbPYK enzyme, Kinase-Glo Plus ATP luminescence, 45 min. Potency, µM (series often up to 76.8 µM), without a hit: at the highest dose activity, negative = inhibition, usual class: inhibitors. actives 0.12% (n = 410,000); further: on the % scale 0 is the no-effect control and ±100 the full control effect; nearly all actives have a fitted effect of over 50% in size
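Quantitative HTS: titrated library compounds versus trypanosomal pyruvate kinase in TEA buffer (pH 7.2) containing KCl, MgCl2, BSA and Tween-20. Reactions were initiated with ADP, 130 uM final. Kinase-Glo Plus luminescence was read after 45 min at RT.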
LmPK inhibitor: qHTS Assay for Inhibitors of Leishmania Mexicana Pyruvate Kinase (LmPK); actives 0.37% (n = 290,000); Potency, µM (series often up to 57.5 µM), for the others: at the top dose activity change, negative = inhibition, hits mostly inhibitors; AID 1721, 2009; purified LmPK, Kinase-Glo ATP luminescence, 1 h; further: on the % scale 0 is the no-effect control and ±100 the full control effect
Target sequence (Q27686 whole entry, looked up): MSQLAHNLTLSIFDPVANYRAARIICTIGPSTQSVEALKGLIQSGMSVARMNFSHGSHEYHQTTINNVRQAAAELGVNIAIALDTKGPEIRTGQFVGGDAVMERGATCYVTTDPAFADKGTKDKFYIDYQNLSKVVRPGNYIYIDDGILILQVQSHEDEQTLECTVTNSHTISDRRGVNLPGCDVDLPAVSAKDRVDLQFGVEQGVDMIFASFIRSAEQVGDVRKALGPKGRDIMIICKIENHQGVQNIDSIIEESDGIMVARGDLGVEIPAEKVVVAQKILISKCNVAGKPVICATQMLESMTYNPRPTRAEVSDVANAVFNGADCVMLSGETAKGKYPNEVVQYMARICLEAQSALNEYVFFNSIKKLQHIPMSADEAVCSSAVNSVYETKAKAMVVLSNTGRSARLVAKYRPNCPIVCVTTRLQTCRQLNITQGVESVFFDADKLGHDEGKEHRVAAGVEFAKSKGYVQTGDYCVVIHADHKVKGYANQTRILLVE
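Kinase-Glo luminescence read after 1 h RT reaction of 0.1 nM LmPK with 0.5 mM PEP and 0.1 mM ADP. Activity scaled between uninhibited and enzyme-free controls.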
NS1 inh: qHTS Assay for Inhibitors of Influenza NS1 Protein Function; actives 0.4% (n = 270,000); Potency, µM (highest dose often 46.1 µM), without a hit: at the highest dose activity, positive = more growth; AID 2326, 2010; calls by dose curve; further: actives are rising curves; nearly all actives have a fitted effect of over 50% in size
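Compounds were scored for reversing the slow growth caused by influenza A NS1 in S. cerevisiae, measured by optical density at 600 nm. Assay medium contained 2% galactose at pH 6.0; NS1-free yeast of the same strain were the positive control.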
RE007 growth inh: qHTS Assay for Inhibitors of the HIV-1 protein Vpr. S. pombe RE007 Vpr strain, BacTiter-Glo ATP luminescence, 24 h. actives 0.21% (n = 360,000). Potency, µM (series often up to 92.2 µM), for the others: at the highest dose activity change, negative = less growth, hits mostly inhibitors; active means well fitted falling curve with a large enough effect; inconclusive means small, poorly fitted or top-dose-only effect; inactive means no such curve, though single readings can be large or run the other way; further: on the % scale 0 is the no-effect control and ±100 the full control effect; nearly all actives have a fitted effect of over 50% in size
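Fission yeast RE007 carrying one integrated HIV-1 vpr copy, seeded at OD 0.01 in PMG+AL medium with 23 nL pinned compound. Grown 24 h at 30 degrees; viability read by BacTiter-Glo luminescence after 5 min.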
The depositor's hits bear a star; u = inconclusive; x = no result shown; [ ] = dose if it differs, or a comment. The list is not random: actives were taken first. Their share in the collection is about 0.77%. Unless noted, the call rests on the fitted dose curve; in most records, active means well fitted curve in the direction sought with a large enough effect; inconclusive means small, poorly fitted or top-dose-only effect, or another doubt; inactive means no such curve, though single readings can be large; an effect the other way counts as inactive or inconclusive. Potency means the concentration at half of the fitted maximal effect.

SMILES | Tb PYK inh | LmPK inhibitor | NS1 inh | RE007 growth inh
Fc1ccc(-n2nnc(-c3ccccc3Cl)n2)cc1 | -2.0% | 0.8% | 15.8% | 14.8%
c1ccc(-c2cn3c(n2)-c2ccccc2C3)cc1 | u | 5.62µM* | -27.7% | u
Cc1ccc(/C=C/c2nc3ccccc3[nH]2)o1 | u | 15.8µM* | x | -29.6%
CC[n+]1c(/C=C/C=C/c2ccc(N(C)C)cc2)sc2ccccc21 | u | 15.8µM* | -72.9% | 6.31µM*
COC(Cn1c(-c2cccc(S(=O)(=O)N(C)C)c2)n[nH]c1=S)OC | -16.0% | 5.5% | x | -0.5%
CC1(C)C2C(Cl)(Cl)C2(C)c2ccccc2N1C=O (stereo not drawn) | 1.2% | 1.9% | -4.8% | -12.0%
Cc1ccc(NS(=O)(=O)c2ccc(N3CCN(c4ccc(O)cc4)CC3)c([N+](=O)[O-])c2)c(C)c1 | u | -1.5% | 16.4% | -2.4%
COc1ccc(N2C(=O)NC(=O)/C(=C/c3ccc([N+](=O)[O-])s3)C2=O)cc1 | 12.6µM* | -2.4% | -41.1% | u
Cc1c(Cl)sn(-c2ccc(Cl)cc2)c1=O | 4.47µM* | 1.3% | -57.5% | 1µM*
COc1ccc2cc(-c3ccccc3)ncc2c1 | -15.4% | -18.5% | -38.7% | -10.5%
O=C1NC(=S)S/C1=C1\Sc2ccccc2N1CCCS(=O)(=O)O | 0.3% | 15.8µM* | -1.9% | 5.1%
Cc1nc(N=Nc2ccc(O)cc2)n[nH]1 | -15.7% | 14.1µM* | 3.0% | u
O=C(Nc1ccc2c(c1)OCO2)c1noc2c1CCCC2 | -10.6% | -20.6% | -14.4% | 5.01µM*
COc1ccc2c(Sc3ccccc3)c(C(=O)NCCCN3CCCCC3)[nH]c2c1 | 0.0% | x | x | x
COc1cccc(C=Nc2cc(C)on2)c1O | -3.2% | 15.8µM* | -19.5% | 4.4%
O=C(O)c1ccc(N2Cc3ccccc3C2)cc1O | u | 14.1µM* | u | 0.7%
CC1(C)N=C(N)NC(Nc2cccc(Br)c2)=N1 | 0.8% | -2.6% | -5.0% | -18.0%
COc1ccc(N2C(=O)CC(Sc3nnnn3-c3ccc(F)cc3)C2=O)cc1 (stereo not drawn) | -28.3% | 0.9% | -55.9% | 15.8µM*
CCOc1ccc(N2C(=O)CC(N3CCOCC3)C2=O)cc1 (stereo not drawn) | 2.5% | 1.6% | -16.2% | -6.3%
N/C(=N\OC(=O)c1ccc2ccccc2c1)c1ccccn1 | u | 14.1µM* | x | -14.5%
O=[As](O)(O)c1ccc(N=Nc2ccc(O)cc2)cc1 | -2.0% | -7.4% | -2.8% | x
O=C(N/N=C/c1c[nH]c2ccccc12)c1cc(-c2ccc(-c3ccccc3)cc2)n[nH]1 | -8.2% | -1.1% | 24.3% | 3.3%
CCOc1ccc(C(=O)Nc2cc(C)ccn2)cc1 | u | u | x | 39.8µM*
O=C(CSc1nc2c([nH]c3ccccc32)c(=O)n1-c1ccc(Cl)cc1)N1CCCCCC1 | -3.2% | x | x | x
Cc1ccc(O)c(-c2n[nH]c3c2C(c2ccccc2F)N(Cc2ccco2)C3=O)c1 (stereo not drawn) | 4.7% | x | x | x
SMILES | Tb PYK inh | LmPK inhibitor | NS1 inh | RE007 growth inh
CN(c1ccccc1C(=O)O)S(C)(=O)=O | -9.7% | 1.2% | -1.1% | 13.4%
CCS(=O)(=O)n1nc(-c2ccco2)nc1NCc1ccc(C(C)C)cc1 | 2.7% | x | x | x
CCn1c(C(=O)N2CCCC(C(=O)NCCc3ccc(C)cc3)C2)cc2sccc21 (stereo not drawn) | 35.5µM* | 0.7% | -31.8% | 9.9%
Cc1ccc(C(c2c(C)[nH][nH]c2=O)c2c(C)[nH][nH]c2=O)cc1 | -1.5% | 5.8% | -36.8% | -13.6%
CC1=C(C)/C(=N\OS(=O)(=O)c2ccccc2)C=CC1=O | 2.3% | 7.3% | -249.2% | 7.94µM*
CCOc1ccc(C(=O)CCN2CCCCCC2)cc1 | -19.8% | -5.8% | -54.0% | 15.8µM*
CS(=O)(=O)c1ccc2nc(NC(=O)c3cccs3)sc2c1 | -25.6% | 15.8µM* | -7.9% | u
O=S(=O)(Nc1ccc(O)c2ccccc12)c1cccs1 | -16.4% | 11.2µM* | -40.8% | -9.0%
COc1ccc(C2NC(=O)NC(C)=C2C(=O)OC2CCCCC2)cc1 (stereo not drawn) | -2.1% | x | x | -1.8%
O=C(/C=C/c1ccco1)N1CCc2ccccc21 | u | 7.94µM* | x | u
Cc1ccc(S(=O)(=O)CC(=O)N2CCN(c3nc4c(F)cccc4s3)CC2)cc1 | -2.3% | x | x | x
NC(=O)c1ccccc1N/C=C/C(=O)c1cccs1 | -14.0% | 15.8µM* | -17.6% | u
CCOc1ccc(C(=O)CCN2CCCCC2)cc1 | -7.3% | -1.9% | u | 35.5µM*
CCc1ccccc1N1CSC2=C(C#N)C(c3cc(OC)c(OC)cc3OC)CC(=O)N2C1 (stereo not drawn) | 10µM* | -5.7% | 10µM* | -5.9%
C/C(=C\C(=O)c1ccc(C)o1)Nc1ccc2c(c1)OCO2 | -2.7% | -2.2% | -2.6% | -22.8%
Nc1cc2nc3ccccc3oc-2cc1=O | -9.3% | -2.3% | -64.2% | 63.1µM*
CCOC(=O)c1ccc(N2C(=O)CC(N(C)CCc3ccc(OC)c(OC)c3)C2=O)cc1 (stereo not drawn) | -4.9% | 9.4% | -129.7% | 3.98µM*
COc1ccc(-c2nc3ccccc3s2)cc1 | u | 12.6µM* | -7.7% | u
Cn1c(=O)c2c([nH]c(=S)n2Cc2ccc(Cl)cc2)n(C)c1=O | 3.55µM* | u | 14.5% | 8.9%
Nc1nc2ccccc2n1C(=O)c1ccccc1 | u | 6.31µM* | 1.1% | u
C[C@H]1NCc2cc(-c3ccc4c(=O)c(C(=O)O)cn(C5CC5)c4c3OC(F)F)ccc21 | 0.0% | x | x | x
Cc1nc2scc(-c3ccccc3)c2c(=O)n1N=C1C=CC(=O)C=C1 | 3.98µM* | -20.7% | -4.9% | -4.4%
Oc1ccc2ccccc2c1CNc1ccccc1 | 8.5% | x | x | -15.7%
CCC(CC)C(=O)NCc1nc2cccnc2n1Cc1ccc(F)cc1 | -3.6% | x | x | x
COc1ccc(NS(=O)(=O)c2ccc3nc(COc4ccc5ccccc5c4)[nH]c3c2)cc1 | 6.6% | 0.4% | 10.1% | 17.2%
SMILES | Tb PYK inh | LmPK inhibitor | NS1 inh | RE007 growth inh
CC1(COc2ccc(CC3SC(=O)NC3=O)cc2)CCCCC1 (stereo not drawn) | -4.4% | x | x | x
O=C(O)c1cc(N=Nc2c(O)ccc3ccccc23)cc(C(=O)O)c1 | 12.6µM* | u | 4.6% | -12.1%
O=C(N/N=C/C=C\c1ccccc1[N+](=O)[O-])c1ccccn1 | 1.1% | -4.3% | -20.5% | -15.4%
O=C(N/N=C/c1ccc(OC2CSC2)cc1)c1ccccc1 | -4.4% | -11.2% | -6.3% | -2.9%
O=C(N/N=C/C=C/c1ccccc1)c1ccccn1 | -7.0% | -0.8% | -4.1% | -7.3%
Cc1cc(-c2n[nH]c(=S)n2/N=C/c2c[nH]c3ccccc23)n[nH]1 | 2.82µM* | u | -1.3% | -5.9%
c1ccc2[nH]c(-c3ccc4c(c3)OCO4)nc2c1 | u | x | x | 39.8µM*
Cc1ccc(NC(=O)c2cc(-c3ccc(C)o3)nc3ccccc23)cc1 | u | -0.4% | 16.8% | 25.1µM*
O=C(C1CCN(C2CC(=O)N(c3ccc(Cl)cc3)C2=O)CC1)N1CCOCC1 (stereo not drawn) | -8.8% | -2.5% | -75.6% | 12.6µM*
O=C(/C=C\Nc1ccc2c(c1)OCO2)c1cccs1 | u | 11.2µM* | -36.9% | u
O=C1c2ccccc2CN2C(=O)c3ccccc3CN12 | 5.0% | -3.2% | 0.0% | 24.5%
O=c1c2ccccc2cnn1CCOc1ccccc1 | u | 12.6µM* | -3.9% | -24.9%

Assay outcomes deposited in PubChem BioAssay by National Center for Advancing Translational Sciences (NCATS).
